# Results reported in PubChem BioAssay AID1508600 (Functional Genomics Laboratory (NCATS/FGL), 2020).
# The campaign covered roughly 53,000 sequences. About 3,700 (7%) were called active.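 How the source made its calls: active means gene knockdowns whose robust z-score for IL-1 alpha signal is at least 2 or at most -2, so actives lie on both sides; inactive means the rest.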 This excerpt belongs to a sample that is enriched for actives.
# Experiment: Components of the Cytosolic LPS Sensing Pathway: Gene Identification via Genome-wide siRNA Screen;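 further: robust z of the log signal after scaling to non-targeting control siRNA wells of the plate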
# Conditions: RAW264.7 macrophages, IL-1a HTRF, actives lie on both sides, screened at 100 nM (by protocol), cells primed 5 h with Pam3CSK4 first
# Outline: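 Three distinct siRNAs per gene were tested singly at 100 nM in RAW264.7 macrophages. Following Pam3CSK4 priming and 24 hour LipidA transfection, IL-1a secretion was read by HTRF.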
row,Sequence,z-score
1,CCUACUCGUCUCUUUCACCTT against Tlcd1,0.158 (inactive)
2,GGACUACCAGUUUUACAUCTT against Ssr1,1.25 (inactive)
3,GGAGCAUUUGUUUCCAAGATT against Cd38,-1.33 (inactive)
4,GGGACAACCCAUCAACAAUTT against Catsper1,-0.614 (inactive)
5,CCCUUAUUGCUAGACCUAGTT against Map3k11,-1.13 (inactive)
6,CGCAGGUGAGAGCAAUGUUTT against Lrrn4cl,-1.35 (inactive)
7,GGUGCUGGAGAAGAACAUGTT against Map2k3,1.51 (inactive)
8,GGCGUAAAAUUCAAACUCATT against Cr2,1.02 (inactive)
9,GCAUCUCACUUUUGACCUATT against Retreg2,0.928 (inactive)
10,GCUUGGUGGGUUUGUUGAUTT against Slc28a1,-0.113 (inactive)
11,GGUACCUAGGAUGCUCUCATT against Ift140,-2.23 (active)
12,GGCUUUGUAGCGAUAACAATT against D930030D11Rik,-0.936 (inactive)
13,GGACAAUAUCAGAAAGAGUTT against Purg,1.13 (inactive)
14,GCGUGAGCUAAUGUUCACATT against Agpat2,-0.255 (inactive)
15,CGUUACGUAAAUCUUGUGATT against Sstr2,0.227 (inactive)
16,CCCUCAAUGGCCUCAAACUTT against Elavl3,-1.29 (inactive)
17,GGCAUUGGAAUAAAAUUUGTT against Rfk,0.267 (inactive)
18,GCAAAACAUUUCCUGUCUGTT against Zfp316,-0.555 (inactive)
19,GAUUGGAACUUGUGGAUCUTT against Defb8,0.424 (inactive)
20,GCUAAGAAGAGGAUUCCAATT against Spag1,-0.579 (inactive)
21,GGUGUUUAUCGACAGGUACTT against Myo15,0.126 (inactive)
22,GGCUGUUACAAGAACGUAGTT against 5031434C07Rik,-1.99 (inactive)

row,Sequence,z-score
1,GCACGAGAGACAUUUCUCCTT against Kat7,-2.32 (active)
2,GGCAAGAUGCACAAGACUUTT against Cacna1s,2.6 (active)
3,GGUAAAAAGGGUGUGUACUTT against Pdzk1,0.00178 (inactive)
4,GGCAGUUUGACAACUUUAATT against Fibp,-0.653 (inactive)
5,GCCCUACCAAAAGGAUGAUTT against Cfap300,-2.02 (active)
6,GGUUCUUUUCAGCUCAUUATT against Toporsl,-0.0962 (inactive)
7,GGAACAACUGAAAAUGAAGTT against Ppp1r21,-1.21 (inactive)
8,GGCCAUUUACAAGAUGGUUTT against Hpca,-0.619 (inactive)
9,CCGAGAGGUUUAAGGUCUCTT against Nsg1,1.18 (inactive)
10,GGUGAUAUCUUUCCAUCUUTT against Wiz,-0.176 (inactive)
11,GGAUACAUGUGGUGCCAAUTT against Banf1,-0.529 (inactive)
12,CGAAUCAUGUGUUUGCACATT against Camkk2,1.21 (inactive)
13,GGUUCUGUCUUUUACUUUCTT against Olfr1496,0.232 (inactive)
14,GGCCAAGAAAAUCCUGUGGTT against Mfsd5,-2.71 (active)
15,GGCAGGUUUUUGACAACUUTT against Fxyd4,3.2 (active)
16,GCAUACCUAGGAAAAAACUTT against Ednra,0.524 (inactive)
17,GGAAAACAAGACUUCAAUCTT against Gypa,0.369 (inactive)
18,CCGCCGAUGAGUUUGUUAATT against Hsd17b3,1.2 (inactive)
19,GCCGCAUCCACACAUCUCUTT against Daam2,0.465 (inactive)
20,GCGAUUUGUGGUUCUCAUATT against Rnf103,-0.559 (inactive)
21,CCUCUUCAACAAACAAGCATT against Zscan22,-0.379 (inactive)
22,GGUCUUUGUGUCCACCUACTT against Gpr162,0.669 (inactive)

row,Sequence,z-score
1,GGUUCUAGACAAUUACCUGTT against Clic1,2.43 (active)
2,CCAUACAAGAGUGACAGUUTT against Olfr810,-0.736 (inactive)
3,GGUUUUAGGAUCCUAGAAGTT against Ap1s1,0.957 (inactive)
4,GCAGUACGAAAUGGUAUACTT against Chd6,-1.7 (inactive)
5,GGCUUAUCAUACCUGGUUGTT against Olfr691,0.404 (inactive)
6,GGCAACCUGCUGGUAAUCATT against Adrb3,3.53 (active)
7,GGAUGAAAUGAACCUAGAGTT against Sh3pxd2b,-2.16 (active)
8,GCCUAAGUUCUAGCAAAAUTT against Spata31d1d,0.514 (inactive)
9,GGCCUCAUGCAGGAACAUUTT against Polr2d,-2.34 (active)
10,GGUAGCUGUUUAGGACAAUTT against Arl6ip5,3.79 (active)
11,GCAAGAUCCAGCCCUAUCATT against Usp17lc,-0.439 (inactive)
12,GGAAACCCAGAGCAGCAGATT against Tdg,-1.01 (inactive)
13,CCCACCACUAUUUAUAUGATT against Dlg2,-0.17 (inactive)
14,GGAGUUUGAACAUAUGAAGTT against Rcn1,-0.417 (inactive)
15,CCAAGUUUUAGCACCUAAATT against Dcp1a,0.769 (inactive)
16,GGAGACCUCAGCUGAUAUUTT against Tmem109,0.51 (inactive)
17,GGACUGUCAUCUUCCUCAGTT against Ston2,-2.97 (active)
18,GCAGGCGAUAUAGAAGCAATT against Frg1,0.475 (inactive)
19,GCUAUAGAUUGGCUUUAUGTT against Depdc1a,0.727 (inactive)
20,GGUUACUAGAAAAGUGUUGTT against Olfr1489,1.41 (inactive)
21,GGCUUUGACAAUCUUUAAGTT against Ergic1,-0.687 (inactive)
22,GGUUAUGGAGACAAAGGAUTT against Sik1,-1.33 (inactive)

row,Sequence,z-score
1,GGACUUUCUCUAGGAUCCATT against Slamf8,-0.705 (inactive)
2,GGCUGAGGAGUGGUACUUUTT against Src,-1.13 (inactive)
3,GGACAGAUCUUUGAAGCAGTT against Vps18,-1.7 (inactive)
4,GGAGGCUGUCUGUCUAAUATT against Trim39,0.25 (inactive)
5,GGCUGUAUGUAUAUAGUCCTT against Snrpb,-2.41 (active)
6,GGAGGAAAAUGUCCUUGUUTT against Pth,0.25 (inactive)
7,GGGACUUUGUAAACAGUUUTT against Eci2,1.61 (inactive)
8,GGGCUUUGGACAUCUCCUATT against Serpina3c,-1.98 (inactive)
9,GGUGAUCAAGGACAUUUAATT against Psma5,0.0545 (inactive)
10,GCCUGUGGCUUAAACUUCATT against Vat1l,0.11 (inactive)
11,CCCUAGGGUGAUGAAGCAUTT against Ckmt2,-0.984 (inactive)
12,GGUCAUCGGGUAAUUAAUCTT against Rad52,-0.618 (inactive)
13,GCCGGACAACUCUAAUCAGTT against Herpud1,3.22 (active)
14,CGAUGUUUUCAUGAACGACTT against Tctex1d2,0.738 (inactive)
15,GGUUUUGAGCAAAAUUCUATT against Nrd1,0.985 (inactive)
16,GGAUUUCCCAUCAAAGACGTT against Serpinf2,0.155 (inactive)
17,GUAACUCGCUUCUUGGUGGTT against Slc22a15,0.464 (inactive)
18,GGCCUUGAGAGGCUAAUACTT against Spata20,-1.27 (inactive)
19,GGUGCUGGAUGAAUUUGGGTT against Zp1,-0.416 (inactive)
20,UCCAGAGGAUCCGCUGUGATT against Krt74,-0.632 (inactive)
21,GCGGUGUGCUGGAUAAUUCTT against Vit,-1.63 (inactive)
22,CGCGUACGACUUCUACAAATT against Hmgcs2,0.775 (inactive)

row,Sequence,z-score
1,GCGAUGCACUGUGUAAACUTT against Ccr6,0.772 (inactive)
2,GCGACCAGCAGGUCAAAAUTT against Hoxd12,3.09 (active)
3,GGGUAACAUGAAGAUCAAUTT against Rnf19a,0.488 (inactive)
4,GGCGAAUGUUUACGAGAACTT against Sh2d1b2,0.327 (inactive)
5,CGAUUUCACAAAAACAUGATT against Vta1,-0.394 (inactive)
6,GGUUCACGGGUUCUAAGAUTT against Eif1b,2.35 (active)
7,GGCAAAUUCGAAAUAGACATT against Evx2,0.227 (inactive)
8,GGAACCUAUUUUUUCGUAUTT against Gen1,-0.322 (inactive)
9,GCCCACGUAUUUGUCUGCUTT against Sprn,-2.58 (active)
10,GGAUGAAAUUGGAAAGGGCTT against Camkk2,-0.0472 (inactive)
11,CGAGCUUCGGAGGAAGUGATT against Zc3hav1l,-0.743 (inactive)
12,GCUCUACUGCUUCUUAGUCTT against Olfr965,-2.4 (active)
13,GGACCCAUCGAAACCUCUATT against Pirb,-0.0759 (inactive)
14,GAGUACCAGCUGUUGUUCATT against Olfr392,4.22 (active)
15,GGUGAAAGGAGUCAGUCUATT against Agtrap,-0.013 (inactive)
16,GGUGAUGUAUUAUUAUCCATT against Defb12,0.277 (inactive)
17,GGAACCUCUCAAUUUUGCGTT against Pik3ip1,0.659 (inactive)
18,GGAGUAUCGUUUAUUCAUUTT against Slc2a2,0.161 (inactive)
19,CCAAAUUAUCACCCUGUUCTT against Olfr763,-0.0232 (inactive)
